± gives the standard deviation of the averaged measurements.
What follows are compounds tested on HCI13 (cells of an ER-positive luminal breast cancer xenograft) (assay: cell viability (% of vehicle); higher = less cytotoxic). Details: 10 µM; 72 h.
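Also: PDX cells carrying CMV promoter-driven luciferase, viability read as total photon flux per second by IVIS imaging following D-luciferin, vehicle control 0.1% DMSO.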

Compound | cell viability
CCCCc1oc2ccc(NS(C)(=O)=O)cc2c1C(=O)c1ccc(OCCCN(CCCC)CCCC)cc1.Cl [Dronedarone HCl] | 34.9 ± 1.1
CC(C)CC(NC(=O)CNC(=O)c1cc(Cl)ccc1Cl)B(O)O (stereo not given) | 33.1 ± 5.4
COC(=O)C1=C(C)NC(C)=C(C(=O)OCCN(C)Cc2ccccc2)C1c1cccc([N+](=O)[O-])c1.Cl (stereo not given) [Nicardipine HCl] | 55.4 ± 8.6
CCOc1cc2ncc(C#N)c(Nc3ccc(F)c(Cl)c3)c2cc1NC(=O)C=CCN(C)C [Pelitinib (EKB-569)] | 34.2 ± 0.47
CCOC(=O)c1c(CSc2ccccc2)n(C)c2cc(Br)c(O)c(CN(C)C)c12.Cl [Arbidol HCl] | 64.4 ± 11
CN(C)CCOc1ccc(C(=C(CCCl)c2ccccc2)c2ccccc2)cc1.O=C(O)CC(O)(CC(=O)O)C(=O)O [Toremifene Citrate] | 46.4 ± 2.6
CN(C)c1ccc(O)c2c1CC1CC3C(N(C)C)C(=O)C(C(N)=O)=C(O)C3(O)C(=O)C1=C2O.Cl (stereo not given) [Minocycline HCl] | 78.7 ± 12
CC(Oc1cc(-c2cnn(C3CCNCC3)c2)cnc1N)c1c(Cl)ccc(F)c1Cl [(R)-Crizotinib] | 141.8 ± 0.89
CC(C)(C)NC(=O)C1CC2CCCCC2CN1CC(O)C(Cc1ccccc1)NC(=O)C(CC(N)=O)NC(=O)c1ccc2ccccc2n1.CS(=O)(=O)O (stereo not given) [Saquinavir mesylate] | 38.63 ± 0.17
O=C1C=CC=CC1=C1NC(=C2C=CC=CC2=O)N(c2ccc(C(=O)O)cc2)N1 [Deferasirox] | 62.9 ± 16

From the supplement of paper PMC6992640
